HttQ103 aggreg = inhibitors of mutant huntingtin aggregate formation in PC12 cells; PC12 HttQ103-GFP aggregates, Acumen cytometry, 40 h; Potency, µM (highest dose often 46.1 µM), inactives show at the highest dose activity change, negative = inhibition, actives largely listed as inhibitors; 220,000 tested, 1.1% active; also: % is scaled to controls: 0 for no effect and ±100 for the full control effect; nearly all actives have a fitted effect of over 60% in size
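Aggregates are detected as GFP objects 1–25 µm with signal 6 STDEV over background in lysates of induced PC12 cells. These carry Huntingtin exon 1 with 103 glutamines fused to GFP under an ecdysone promoter; compounds titrated.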
S2 tox = cell viability loss in ATXN counter-screen. Potency, µM (doses to about 56.7 µM), actives largely listed as cytotoxic. S2 cells (HEK-293 line with an ATXN2-luciferase reporter) viability, CellTiter-Fluor protease fluorescence, 24 h. AID 651635. 400,000 tested, 0.49% active; also: nearly all actives have a fitted effect of over 40% in size
HepG2 tox = kills HepG2 cells in TGF-b inhibitor counter-screen; HepG2 CAGA-GFP viability, ATP luminescence, 18 h; Potency, µM (series often up to 46.1 µM), without a hit: at the top dose activity change, negative = cytotoxicity, most hits filed as cytotoxic; 410,000 tested, 0.76% active; AID 588856
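CellTiter-Glo luminescence gave cytotoxicity after 18 hours at 37 degrees C. The cells were HepG2 CAGA-GFP in 1% FBS DMEM, stimulated with 500 pg/mL TGF-beta after compound addition. %Activity was normalised to no-cell wells (complete cell-killing) and DMSO (no toxicity), and curves were fitted and classified.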
HTT cytoprotect = Huntington cell model cytoprotection by ATP luminescence; Potency, µM (top dose mostly 56.4 µM), for inactives: cytoprotection (ATP increase), actives largely listed as activators; PC12 HTT-Q103 induced, cytoprotection, ATP luminescence, 40 h; AID 1471; 230,000 tested, 0.14% active; also: % of control where 0% means no effect; nearly all actives have a fitted effect of over 45% in size
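Quantitative HTS on tebufenozide-induced (100 nM) PC12 cells expressing HTTQ103 exon 1–GFP; compounds tested as a concentration series; survival measured via cellular ATP.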
ATXN2 expr inh = reduces ATXN2 reporter expression in HEK-293 cells | HEK-293 ATXN2-luciferase reporter, luminescence, 24 h | Potency, µM (series often up to 57 µM), without a hit: top-dose activity change, negative = inhibition, most hits filed as inhibitors | 360,000 tested, 0.72% active | AID 1745845; also: % is scaled to controls: 0 for no effect and ±100 for the full control effect; nearly all actives have a fitted effect of over 55% in size
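ATXN2-luciferase reporter cells (luciferase flanked by upstream and downstream ATXN2 gene portions) were treated 24 h at 37 °C with compounds at up to 57 uM. SteadyGlo luminescence gave expression; GF-AFC fluorescence gave viability.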
TGFb inhibitor = TGF-b pathway inhibition. AID 588855. 410,000 tested, 1.2% active. HepG2 CAGA-GFP TGF-b/SMAD3 reporter, GFP fluorescence, 18 h; TGF-beta stimulated, 500 pg/mL final. Potency, µM (titrated, usually from 46.1 µM), for inactives: at the highest dose activity, negative = inhibition, most hits filed as inhibitors; also: % is scaled to controls: 0 for no effect and ±100 for the full control effect; nearly all actives have a fitted effect of over 65% in size
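Per well, imaged GFP fluorescence of HEPG2 CAGA-GFP cells gives the signal; cells get compound, then TGF-beta (500 pg/mL final), 18 h at 37 degrees C; %Activity versus -TGF-beta and +DMSO controls.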
* marks the source's active call; other numbers are inactive results; i = inactive; ? = inconclusive; / = no result shown; [ ] = another dose, or the depositor's remark. These entries were drawn from the full list. Calls follow the shape of the dose curve; as a rule, active = well fitted curve in the direction sought with a large enough effect; inconclusive = small, poorly fitted or top-dose-only effect, or another doubt; inactive = no such curve, though single readings can be large; an effect the other way counts as inactive or inconclusive. Potency is read from the fitted curve at half-maximal effect.

SMILES	HttQ103 aggreg	S2 tox	HepG2 tox	HTT cytoprotect	ATXN2 expr inh	TGFb inhibitor
CN(C)CC/C=C1/c2ccccc2Sc2ccc(Cl)cc21	-3%[9.22 µM]	?	-53%	0%[10 µM]	-11%	?
c1ccoc1	/	/	/	-11%	/	/
Ic1ccccc1CN[C@@H]1C2CCN(CC2)[C@H]1C(c1ccccc1)c1ccccc1	/	/	/	-23%[1.9 µM]	/	/
O=C(O)CBr	/	/	/	0%	/	/
C[N+]1(C)CCO[C@@](O)(c2ccc(-c3ccc([C@]4(O)C[N+](C)(C)CCO4)cc3)cc2)C1	/	/	/	-5%[1.9 µM]	/	/
CC(C)c1nccn1Cc1ccc(Cl)cc1Cl	/	/	/	-2%[10 µM]	/	/
CCOC(=O)[C@@H]1[C@@H]2c3ccccc3-c3ccccc3[C@H]2C[C@H]1O	/	/	/	6%[10 µM]	/	/
COC(=O)[C@H]1C(=O)[C@H](C(=O)OC)[C@@H]2CC[C@H]1N2C	/	/	/	-5%[10 µM]	/	/
CN(C)C1C(=O)C(C(N)=O)=C(O)[C@@]2(O)C(=O)C3=C(O)c4c(O)cccc4[C@@](C)(O)C3[C@H](O)C12 (stereo partly specified)	/	/	/	-15%[1.9 µM]	/	/
CN[C@H]1[C@H]2[C@H]3CCN2C[C@@H]1O3	/	/	/	4%	/	/
c1ccc2c(c1)CC1CNCc3cccc(c31)S2 (stereo unspecified)	-21%	i	-30%	15%[10 µM]	-18%	6%
C[C@@H](Cc1ccccc1)NCCC(c1ccccc1)c1ccccc1	5%[20.6 µM]	?	/	-11%[40.3 µM]	/	/
CN(C)CCCc1cccnc1	/	/	/	11%[10 µM]	/	/
CN1CCCC(C(O)(c2ccccc2)c2ccccc2)C1 (stereo unspecified)	-16%[9.22 µM]	i	4%	-11%[10 µM]	/	-3%
COC1C(O)C(C)O[C@H](OC2CC[C@@]3(C=O)C4CC[C@]5(C)C(C6=CC(=O)OC6)CC[C@@]5(O)C4CC[C@@H]3C2)C1O (stereo partly specified)	/	/	/	29%	/	/
Cc1ccc(Cn2cc(C=O)c(-c3ccc(F)cc3)n2)cc1	/	i	9%	/	23%	-2%
CN1CCN(C2=Nc3cc(Cl)ccc3Nc3ccccc32)CC1	-25%	?	-19%	?	?	14%
C[N+]1(C)CCc2cc3c(cc2[C@@H]1[C@@H]1OC(=O)c2c1ccc1c2OCO1)OCO3	/	/	/	6%[1.9 µM]	/	/
Cc1ccc(C(O)(c2ccc(C)c(C)c2)C2CN3CCC2CC3)cc1C (stereo unspecified)	/	?	-98%	/	?	?
CC(=NCCCN1CCOCC1)c1c(O)n(Cc2ccccc2)c(=O)[nH]c1=O	18%	i	-3%	-9%[10 µM]	7%	-11%
CCOC(=O)[C@]12Cc3cc(OC)c(OC)cc3[C@H]1N(Cc1ccccc1)C(=O)c1ccccc12	/	i	-18%	/	-20%	-3%
Nc1ccccc1-c1ccccc1	/	/	/	-15%	/	/
C=C1C/C(=C\C)C(=O)O[C@@H]2CCN3CC=C(COC(=O)[C@]1(C)O)[C@H]23	/	/	/	-37%	/	/
C[C@H](Br)CN(C[C@H](C)Br)c1ccc2c(c1)Cc1ccccc1-2	/	/	/	5%[10 µM]	/	/
COc1c(C(C)(C)C)cc([N+](=O)[O-])c(C)c1[N+](=O)[O-]	/	/	/	-10%	/	/
SMILES	HttQ103 aggreg	S2 tox	HepG2 tox	HTT cytoprotect	ATXN2 expr inh	TGFb inhibitor
CN(C)C(=O)Oc1ccc(C(=O)c2ccccc2)cc1	9%	i	-20%	0%[10 µM]	42%	-13%
c1ccc(N2CCN(c3ccccc3)CC2)cc1	/	/	0%	/	/	-12%
O=C1C(Cl)=C(Cl)C(=O)C(Cl)=C1Cl	/	/	/	-301%	/	/
CC[C@H]1OC(=O)C[C@@H](O)[C@H](C)[C@@H](O[C@@H]2O[C@H](C)[C@@H](O[C@H]3C[C@@](C)(O)[C@@H](O)[C@H](C)O3)[C@H](N(C)C)[C@H]2O)[C@@H](CC=O)C[C@@H](C)C(=O)/C=C/C(C)=C/[C@@H]1CO[C@@H]1O[C@H](C)[C@@H](O)[C@@H](OC)[C@H]1OC	/	i	-2%	/	0%	8%
Oc1ccc(-c2cccnc2)cc1CNC1CN2CCC1CC2 (stereo unspecified)	/	i	/	/	/	/
O=C(O)CNC1c2ccccc2CSc2ccccc21 (stereo unspecified)	/	i	27%	/	1%	10%
O=C(O)C[O][Sb][O]CC(=O)O	/	/	/	-11%[10 µM]	/	/
O=S(=O)(NCCO)c1cc[c]([Sb](=[O])([OH])[OH])cc1	/	/	/	-4%[10 µM]	/	/
O=C(O)[C@@H](Br)[C@H](Br)C(=O)O	/	/	/	9%[10 µM]	/	/
Clc1cccc(C(Cl)(Cl)Cl)n1	/	/	/	-1%	/	/
C=CCCN1C[C@@H]2C[C@H](C1)c1cccc(=O)n1C2	/	/	/	7%	/	/
Oc1ccc2c3c1OC1c4[nH]c5ccccc5c4C[C@@]4(O)C(C2)N(CC2CC2)CC[C@]314 (stereo partly specified)	/	i	-9%	/	5%	-1%
c1ccc(OP(Oc2ccccc2)Oc2ccccc2)cc1	/	/	/	-46%	/	/
CCOC(=O)[C@]12Cc3cc(OC)ccc3[C@H]1N(Cc1ccccc1)C(=O)c1cc(OC)ccc12	/	?	/	/	2%	/
CC(C)CC(=O)C[C@H](O)C(Cl)(Cl)Cl	/	/	/	-16%[10 µM]	/	/
NC(CCl)=N[C@H]1CN2CCC1CC2	/	/	/	16%[10 µM]	/	/
O=[N+]([O-])c1ccccc1CNCCc1c[nH]c2ccccc12	/	i	-11%	/	-10%	0%
CCC1(c2cnc[nH]2)Cc2ccccc2C1	/	i	/	/	1%	/
c1nc[nH]n1	/	/	/	-8%	/	/
N[C@@H](Cc1c[nH]c2cc([N+](=O)[O-])ccc12)C(=O)O	/	/	/	10%[10 µM]	/	/
CN(C)C(=O)Nc1cccc(C(F)(F)F)c1	/	/	/	-24%	/	/
CC(=O)OCC1=C(C(=O)O)N2C(=O)[C@@H](N)[C@H]2SC1	/	i	/	/	0%[25.6 µM]	/
ClCc1ccccc1	/	/	/	4%	/	/
